This passage reports cytotoxicity call results from the antibiotic and cytotoxicity screens of Wong et al. (2023).

About 3,300 (8.5%) of roughly 39,000 compounds were called active. The full list was thinned out, with actives kept by preference.

The experiment concerns HepG2. Kind of experiment: cytotoxicity call (relative viability < 0.9). The note with it: 10 µM.
Regarding `Cc1ccc(S(=O)(=O)N(C)C[C@H]2Oc3ccc(NS(=O)(=O)c4c(C)noc4C)cc3C(=O)N([C@H](C)CO)C[C@@H]2C)cc1`, the cytotoxicity call was “inactive”.

As to `O=C(C[C@H]1CC[C@H](NS(=O)(=O)c2ccccc2)[C@@H](CO)O1)NCc1ccncn1`, the cytotoxicity call is “inactive”.

Take `O=C(C[C@H]1CC[C@@H]2[C@H](COC[C@@H](O)CN2C(=O)Nc2cccc(F)c2)O1)NCCCN1CCOCC1`: the cytotoxicity call is “inactive”.

Take `Cc1ccc(S(=O)(=O)Nc2ccc3c(c2)C(=O)N([C@@H](C)CO)C[C@H](C)[C@@H](CN(C)S(=O)(=O)c2ccc(F)cc2)O3)cc1`: the cytotoxicity call is “inactive”.

Turning to `CC(=O)n1cc([C@H]2C=C(C(=O)N3CCN(C)CC3)O[C@@H](OCc3ccc(CO)cc3)C2)c2ccccc21`, the cytotoxicity call was “inactive”.

Consider `C[C@@H]1CN([C@@H](C)CO)C(=O)c2c(c3ccccc3n2C)-c2ccccc2CO[C@@H]1CN(C)C(=O)c1cc(Cl)cc(Cl)c1`, for which the cytotoxicity call is “active”.

As for `COc1ccc(S(=O)(=O)Nc2ccc3c(c2)C(=O)N([C@@H](C)CO)C[C@H](C)[C@@H](CN(C)CC2CCCCC2)OCCCC[C@H](C)O3)cc1`, the cytotoxicity call was “inactive”.

Take `COc1ccc(CCNC(=O)[C@@H]2c3ccccc3C(=O)N(Cc3ccccc3OC)[C@H]2c2ccc(CO)cc2)cc1`: the cytotoxicity call was “inactive”.

Turning to `COc1cc2c(N3CCN(C(=O)Nc4ccc(OC(C)C)cc4)CC3)ncnc2cc1OCCCN1CCCCC1`, the cytotoxicity call is “inactive”.

Regarding `C[C@@H]1CCCCO[C@H](CN(C)Cc2ccc(C(F)(F)F)cc2)[C@@H](C)CN([C@@H](C)CO)C(=O)c2cc(NC(=O)NC3CCCCC3)ccc2O1`, the cytotoxicity call was “active”.

For `C[C@@H]1CN([C@H](C)CO)S(=O)(=O)c2ccc(C#CC3(O)CCCC3)cc2O[C@@H]1CN(C)C(=O)Nc1ccccc1`, the cytotoxicity call was “active”.

Regarding `C#CC1(O)CCC2C3CCC4=CC(=O)CCC4C3CCC21CC` (stereo not given), the cytotoxicity call is “inactive”.

`NC(=O)CC1=NC(=O)CS1`: the cytotoxicity call is “inactive”.

Take `CC(C)NC(=O)Nc1ccc2c(c1)C(=O)N([C@@H](C)CO)C[C@H](C)[C@@H](CN(C)C(=O)C1CCCCC1)OCCCC[C@H](C)O2`: the cytotoxicity call was “inactive”.

`C[C@H]1CN([C@@H](C)CO)C(=O)c2cccc(NC(=O)Nc3ccc(F)cc3)c2O[C@H]1CN(C)Cc1ccc(C(=O)Nc2ccccc2N)cc1`: the cytotoxicity call was “active”.

Turning to `C[C@@H]1CN([C@@H](C)CO)C(=O)Cc2cc(NC(=O)CCCN(C)C)ccc2O[C@H]1CN(C)Cc1ccc(Oc2ccccc2)cc1`, the cytotoxicity call was “inactive”.

For `C[C@H]1C[C@@H]2[C@@H](C[C@@H]1C)N[C@@H]1C(=O)NC(=O)N[C@H]1N2C[C@H](O)[C@H](O)[C@H](O)CO`, the cytotoxicity call was “inactive”.

In the case of `Cc1ccc(S(=O)(=O)N(C)C[C@@H]2Oc3ccc(NC(=O)CCCN(C)C)cc3CC(=O)N([C@H](C)CO)C[C@H]2C)cc1`, the cytotoxicity call is “inactive”.

As for `CN1CCN(C(=O)C[C@@H]2C[C@H]3c4cc(NC(=O)c5ccc6c(c5)OCO6)ccc4O[C@H]3[C@@H](CO)O2)CC1`, the cytotoxicity call is “inactive”.

For the molecule `CO[C@H]1CN(C)C(=O)c2ccc(NC(=O)c3ccccc3)cc2OC[C@H](C)N(C(=O)CN(C)C)C[C@@H]1C`, the cytotoxicity call was “inactive”.

On to `COc1ccc(S(=O)(=O)N(C)C[C@@H]2Oc3ccc(NC(=O)Cn4cnnn4)cc3CC(=O)N([C@H](C)CO)C[C@H]2C)cc1`, for which the cytotoxicity call is “inactive”.

On to `COc1ccc(NC(=O)Nc2ccc3c(c2)C(=O)N([C@H](C)CO)C[C@H](C)[C@H](CN(C)S(=O)(=O)c2c(C)noc2C)OCCCC[C@H](C)O3)cc1`, for which the cytotoxicity call is “inactive”.

For `C[C@@H]1CN([C@H](C)CO)C(=O)c2cc(NC(=O)C3CC3)ccc2O[C@@H]1CN(C)C(=O)Nc1ccc2c(c1)OCO2`, the cytotoxicity call is “inactive”.

On to `C[C@@H]1CCCCO[C@H](CN(C)C(=O)NC2CCCCC2)[C@H](C)CN([C@H](C)CO)C(=O)c2cc(NC(=O)CCC(F)(F)F)ccc2O1`, for which the cytotoxicity call was “inactive”.

As to `C[C@@H]1CCCCO[C@H](CN(C)C(=O)Cc2ccccc2)[C@@H](C)CN([C@@H](C)CO)C(=O)c2cc(NC(=O)Nc3ccc(C(F)(F)F)cc3)ccc2O1`, the cytotoxicity call is “inactive”.

On to `C[C@H](CO)N1C[C@H](C)[C@@H](CN(C)C(=O)Nc2cccc3ccccc23)Oc2ccc(NC(=O)Nc3ccc4c(c3)OCO4)cc2C1=O`, for which the cytotoxicity call was “inactive”.

On to `COc1cc2nc(N(C)CCCNC(=O)C3CCCO3)nc(N)c2cc1OC.Cl` (stereo not given), for which the cytotoxicity call was “inactive”.

On to `C[C@@H]1CCCCO[C@H](CN(C)C(=O)NC2CCCCC2)[C@@H](C)CN([C@@H](C)CO)C(=O)c2cc(NC(=O)Nc3ccc(C(F)(F)F)cc3)ccc2O1`, for which the cytotoxicity call was “inactive”.

Take `C[C@@H]1CCCCO[C@@H](CN(C)Cc2ccc(C(=O)O)cc2)[C@@H](C)CN([C@H](C)CO)C(=O)c2cc(NS(=O)(=O)c3cccs3)ccc2O1`: the cytotoxicity call was “inactive”.

As to `C[C@H](CO)N1C[C@H](C)[C@@H](CN(C)Cc2ccc(Oc3ccccc3)cc2)Oc2c(NC(=O)C3CCCCC3)cccc2C1=O`, the cytotoxicity call is “active”.

Turning to `COc1cc(C(=O)NS(=O)(=O)c2ccccc2C)ccc1Cc1cn(C)c2ccc(NC(=O)OC3CCCC3)cc12`, the cytotoxicity call is “inactive”.

`Cc1coc(C)c1C(=O)O[C@@H]1O[C@@H](C)[C@H](O)[C@@H](O)[C@H]1O`: the cytotoxicity call was “active”.

Regarding `COc1ccc(CN(C)C[C@@H]2OCCCC[C@@H](C)Oc3ccc(NC(=O)Nc4ccc(OC)cc4)cc3C(=O)N([C@@H](C)CO)C[C@@H]2C)cc1`, the cytotoxicity call was “active”.

Consider `C[C@H]1CN([C@@H](C)CO)S(=O)(=O)c2ccc(-c3cccnc3)cc2O[C@@H]1CN(C)C(=O)NC1CCCCC1`, for which the cytotoxicity call was “inactive”.

On to `CC(/C=C/C(=O)NO)=C\c1ccccc1OCc1cn(-c2ccc(C[C@H]3C(=O)O[C@@H](Cc4ccccc4)[C@H]4[C@@H]5C=CCCC=C5CN43)cc2)nn1`, for which the cytotoxicity call was “inactive”.

Consider `C[C@@H]1CN([C@@H](C)CO)C(=O)Cc2cc(NC(=O)CCN3CCOCC3)ccc2O[C@@H]1CN(C)CC1CC1`, for which the cytotoxicity call is “inactive”.

For `C[C@@H]1CN([C@H](C)CO)S(=O)(=O)c2ccc(-c3cccc(F)c3)cc2O[C@@H]1CN(C)S(C)(=O)=O`, the cytotoxicity call was “inactive”.

Take `O=c1cc(-c2ccccc2)oc2cc(O)ccc12`: the cytotoxicity call was “inactive”.

`CC(=O)NCCCS(=O)(=O)O`: the cytotoxicity call is “inactive”.

Regarding `COc1ccc(S(=O)(=O)Nc2ccc3c(c2)CC(=O)N([C@@H](C)CO)C[C@@H](C)[C@@H](CN(C)Cc2ccc(Cl)c(Cl)c2)O3)cc1`, the cytotoxicity call is “active”.

As for `O=C1CN(c2ccccc2)C(=O)N1`, the cytotoxicity call is “inactive”.

Take `C[C@@H]1CN([C@@H](C)CO)S(=O)(=O)c2ccc(Br)cc2O[C@H]1CN(C)C(=O)c1ccccc1`: the cytotoxicity call is “inactive”.

Consider `C[C@@H]1CCCCO[C@@H](CN(C)Cc2ccccc2)[C@@H](C)CN([C@H](C)CO)C(=O)c2cc(NC(=O)Nc3ccc(F)cc3)ccc2O1`, for which the cytotoxicity call is “inactive”.

On to `C[C@@H]1CN([C@@H](C)CO)C(=O)c2cc(NC(=O)Nc3ccc(C(F)(F)F)cc3)ccc2O[C@@H](C)CCCCO[C@@H]1CN(C)C(=O)Nc1cccc2ccccc12`, for which the cytotoxicity call was “inactive”.

On to `Cc1ccc(S(=O)(=O)N(C)C[C@@H]2OCCCC[C@@H](C)Oc3ccc(NC(=O)Nc4ccc(C(F)(F)F)cc4)cc3C(=O)N([C@H](C)CO)C[C@H]2C)cc1`, for which the cytotoxicity call was “inactive”.

As for `CCOC(=O)CN1C(=O)c2ccccc2C1=O`, the cytotoxicity call was “inactive”.

For `O=C(N[C@@H](c1ccccc1)c1ccc2ccccc2n1)C1CCN(Cc2cccc(C(F)(F)F)c2)CC1`, the cytotoxicity call was “inactive”.

For `COc1ccc2c(c1)OCc1c-2oc2cc(OC)ccc12`, the cytotoxicity call is “inactive”.

For the molecule `CC(C)NC(=O)N(C)C[C@@H]1Oc2c(NS(=O)(=O)c3cn(C)cn3)cccc2C(=O)N([C@@H](C)CO)C[C@H]1C`, the cytotoxicity call was “inactive”.

As for `CC(C)C(=O)N1CC[C@H]2CN(CC(=O)N(C)C)S(=O)(=O)[C@@H]2CC1`, the cytotoxicity call is “inactive”.

For the molecule `Nc1nc(=O)[nH]cc1NC(=O)c1ccccc1`, the cytotoxicity call was “inactive”.

`C[C@H](CO)N1C[C@H](C)[C@H](CN(C)Cc2ccc(-c3ccccc3)cc2)Oc2ccc(NC(=O)Cc3ccccc3)cc2CC1=O`: the cytotoxicity call was “inactive”.

In the case of `C[C@@H]1CN([C@H](C)CO)C(=O)c2cccc(NS(=O)(=O)c3cn(C)cn3)c2O[C@@H]1CN(C)C(=O)Nc1ccc(F)cc1`, the cytotoxicity call is “inactive”.

Turning to `Cc1noc(C)c1S(=O)(=O)Nc1ccc2c(c1)C(=O)N([C@H](C)CO)C[C@H](C)[C@@H](CN(C)C(=O)Nc1cccc3ccccc13)OCCCC[C@H](C)O2`, the cytotoxicity call was “active”.

Consider `Cc1ccc(S(=O)(=O)Nc2ccc3c(c2)C(=O)N([C@H](C)CO)C[C@H](C)[C@@H](CN(C)C(=O)Nc2ccc(F)cc2)OCCCC[C@H](C)O3)cc1`, for which the cytotoxicity call is “active”.

Regarding `C[C@@H]1CCCCO[C@H](CN(C)S(=O)(=O)c2ccc(F)cc2)[C@@H](C)CN([C@H](C)CO)C(=O)c2cc(NS(C)(=O)=O)ccc2O1`, the cytotoxicity call is “inactive”.

Take `C[C@@H]1CN([C@@H](C)CO)C(=O)c2cccc(NC(=O)Nc3cccc4ccccc34)c2O[C@@H]1CN(C)S(=O)(=O)c1cccs1`: the cytotoxicity call was “inactive”.

On to `CNC(=N)NCCC[C@@H](N)C(=O)O`, for which the cytotoxicity call is “inactive”.

As to `C[C@@H]1CCCCO[C@H](CN(C)C)[C@@H](C)CN([C@H](C)CO)C(=O)c2cc(NC(=O)CCCN(C)C)ccc2O1`, the cytotoxicity call is “inactive”.

With `Cc1noc(C)c1NC(=O)Nc1ccc2c(c1)CC(=O)N([C@H](C)CO)C[C@@H](C)[C@H](CN(C)S(C)(=O)=O)O2`, the cytotoxicity call was “inactive”.

On to `CC(C)CN1C[C@@H]2CCNCC[C@H]2S1(=O)=O`, for which the cytotoxicity call is “inactive”.

Regarding `Cc1ccc(S(=O)(=O)N(C)C[C@H]2Oc3ccc(NC(=O)c4ccncc4)cc3C(=O)N([C@H](C)CO)C[C@@H]2C)cc1`, the cytotoxicity call is “inactive”.

For `C[C@H](CO)N1C[C@H](C)[C@H](CN(C)CC2CCCCC2)OCCCC[C@H](C)Oc2ccc(NC(=O)Nc3ccc(C(F)(F)F)cc3)cc2C1=O`, the cytotoxicity call was “active”.

With `CCCC#Cc1ccc2c(c1)O[C@H](CN(C)S(=O)(=O)c1cccc(OC)c1)[C@H](C)CN([C@@H](C)CO)S2(=O)=O`, the cytotoxicity call was “inactive”.

Regarding `C[C@@H]1CN([C@@H](C)CO)C(=O)Cc2cc(NC(=O)CCCN(C)C)ccc2O[C@@H]1CN(C)Cc1ccc(Oc2ccccc2)cc1`, the cytotoxicity call was “active”.

Consider `COc1ccc(C[C@@H]2c3cc(OC)c(OC)cc3CC[N@+]2(C)CCC(=O)OCCCCCOC(=O)CC[N@@+]2(C)CCc3cc(OC)c(OC)cc3[C@H]2Cc2ccc(OC)c(OC)c2)cc1OC`, for which the cytotoxicity call was “active”.

In the case of `C[C@H](O)C#Cc1ccc2c(c1)O[C@H](CN(C)C(=O)CN(C)C)[C@@H](C)CN([C@H](C)CO)S2(=O)=O`, the cytotoxicity call was “inactive”.

In the case of `CNS(=O)(=O)c1cc(OC)ccc1OC`, the cytotoxicity call was “inactive”.

On to `C[C@H]1CN([C@@H](C)CO)C(=O)c2cc(NS(C)(=O)=O)ccc2O[C@H]1CN(C)S(C)(=O)=O`, for which the cytotoxicity call was “inactive”.

With `Cc1noc(C)c1S(=O)(=O)N(C)C[C@@H]1Oc2ccc(NC(=O)CCCN(C)C)cc2C(=O)N([C@@H](C)CO)C[C@@H]1C`, the cytotoxicity call was “inactive”.
